Data as given in PubChem BioAssay AID1159580 (chemical genetic matrix, 2015).
Several values for one entry are separate records, joined by “and”; a condition that tells them apart may be missing. Equal entries are not always repeated. Hit rate of the full screen: of about 5,500 compounds, about 2,000 (36%) were called active. Roughly 18% stayed inconclusive and do not appear here. The list shows a part of the results. Values without a mark were called inactive. No stated cut-off is given here; in the data, active means normalized growth mostly below about 0.91 (no sharp cut-off); inconclusive means no clear call, values can overlap the other calls; inactive means mostly above about 0.92.

Test: chemical genetic growth profiling, strain panel (AID 1159580);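 further: tested at 20 µM; growth read once vehicle control cultures reached saturation at 30 °C; 1 = growth at the plate median or of vehicle wells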
Conditions: S. cerevisiae deletion strains, growth OD

COc1c2ccoc2c(OC)c2oc(=O)ccc12
normalized growth (locus YAL013W, strain DEP1, stronger effect = lower value): 0.978
normalized growth (locus YAL021C, strain ccr4, stronger effect = lower value): 0.94
normalized growth (locus YAL026C, strain drs2, stronger effect = lower value): 0.953
normalized growth (locus YAL030W, strain snc1, stronger effect = lower value): 0.978
normalized growth (locus YBL061C, strain skt5, stronger effect = lower value): 0.974
normalized growth (locus YBR009C, strain hhf1, stronger effect = lower value): 0.923
normalized growth (locus YBR021W, strain FUR4, stronger effect = lower value): 0.901
normalized growth (locus YBR023C, strain chs3, stronger effect = lower value): 0.888 (active)
normalized growth (locus YBR171W, strain sec66, stronger effect = lower value): 0.975
normalized growth (locus YBR229C, strain ROT2, stronger effect = lower value): 0.945
normalized growth (locus YBR231C, strain swc5, stronger effect = lower value): 0.966
normalized growth (locus YBR279W, strain paf1, stronger effect = lower value): 0.939
normalized growth (locus YCL011C, strain gbp2, stronger effect = lower value): 0.934
normalized growth (locus YCL016C, strain dcc1, stronger effect = lower value): 0.876 (active)
normalized growth (locus YCL029C, strain bik1, stronger effect = lower value): 0.965
normalized growth (locus YCL061C, strain MRC1, stronger effect = lower value): 0.944
normalized growth (locus YCL069W, strain vba3, stronger effect = lower value): 0.979
normalized growth (locus YCR088W, strain abp1, stronger effect = lower value): 0.997
normalized growth (locus YDL005C, strain med2, stronger effect = lower value): 0.989
normalized growth (locus YDL035C, strain GPR1, stronger effect = lower value): 0.929
normalized growth (locus YDL040C, strain nat1, stronger effect = lower value): 0.996
normalized growth (locus YDL074C, strain BRE1, stronger effect = lower value): 0.934
normalized growth (locus YDL101C, strain DUN1, stronger effect = lower value): 0.959
normalized growth (locus YDL134C, strain PPH21, stronger effect = lower value): 0.983
normalized growth (locus YDL185W, strain tfp1, stronger effect = lower value): 0.941
normalized growth (locus YDL192W, strain arf1, stronger effect = lower value): 0.911 (active)
normalized growth (locus YDR001C, strain nth1, stronger effect = lower value): 0.97
normalized growth (locus YDR069C, strain doa4, stronger effect = lower value): 0.982
normalized growth (locus YDR101C, strain arx1, stronger effect = lower value): 0.904 (active)
normalized growth (locus YDR137W, strain rgp1, stronger effect = lower value): 0.991
normalized growth (locus YDR150W, strain NUM1, stronger effect = lower value): 0.991
normalized growth (locus YDR159W, strain sac3, stronger effect = lower value): 1.02
normalized growth (locus YDR162C, strain NBP2, stronger effect = lower value): 0.884
normalized growth (locus YDR195W, strain ref2): 1.26 [resistant] (active)
normalized growth (locus YDR297W, strain sur2, stronger effect = lower value): 0.978
normalized growth (locus YDR318W, strain mcm21, stronger effect = lower value): 0.966
normalized growth (locus YDR334W, strain swr1, stronger effect = lower value): 0.938
normalized growth (locus YDR335W, strain msn5, stronger effect = lower value): 0.91 (active)
normalized growth (locus YDR388W, stronger effect = lower value): 0.966
normalized growth (locus YDR392W, strain spt3, stronger effect = lower value): 0.724 (active)
normalized growth (locus YDR502C, strain sam2, stronger effect = lower value): 0.97
normalized growth (locus YEL003W, strain gim4, stronger effect = lower value): 0.949
normalized growth (locus YEL037C, strain rad23, stronger effect = lower value): 0.976
normalized growth (locus YEL061C, strain CIN8 (second series), stronger effect = lower value): 0.972
normalized growth (locus YEL061C, strain CIN8, stronger effect = lower value): 0.977
normalized growth (locus YER015W, strain faa2, stronger effect = lower value): 0.912 (active)
normalized growth (locus YER016W, strain bim1, stronger effect = lower value): 0.99
normalized growth (locus YER110C, stronger effect = lower value): 0.96
normalized growth (locus YER111C, strain swi4, stronger effect = lower value): 0.987
normalized growth (locus YER155C, strain BEM2 (second series), stronger effect = lower value): 0.835 (active)
normalized growth (locus YER155C, strain BEM2, stronger effect = lower value): 1.01
normalized growth (locus YER167W, strain BCK2, stronger effect = lower value): 0.97
normalized growth (locus YFR010W, strain ubp6, stronger effect = lower value): 0.968
normalized growth (locus YGL078C, strain dbp3, stronger effect = lower value): 0.987
normalized growth (locus YGL086W, strain mad1, stronger effect = lower value): 0.969
normalized growth (locus YGL167C, strain pmr1, stronger effect = lower value): 0.964
normalized growth (locus YGL173C, strain kem1, stronger effect = lower value): 0.979
normalized growth (locus YGL227W, strain vid30, stronger effect = lower value): 0.997
normalized growth (locus YGL240W, strain doc1, stronger effect = lower value): 0.969
normalized growth (locus YGL248W, strain PDE1, stronger effect = lower value): 0.96
normalized growth (locus YGL253W, strain hxk2, stronger effect = lower value): 0.959
normalized growth (locus YGR078C, strain PAC10, stronger effect = lower value): 0.962
normalized growth (locus YGR135W, strain pre9, stronger effect = lower value): 0.999
normalized growth (locus YGR252W, strain gcn5, stronger effect = lower value): 0.91
normalized growth (locus YHR013C, strain ard1, stronger effect = lower value): 0.912
normalized growth (locus YHR027C, strain rpn1, stronger effect = lower value): 0.959
normalized growth (locus YHR030C, strain SLT2, stronger effect = lower value): 0.99 and 0.993
normalized growth (locus YHR079C, strain IRE1 (second series), stronger effect = lower value): 0.983
normalized growth (locus YHR079C, strain IRE1, stronger effect = lower value): 0.989
normalized growth (locus YHR094C, strain hxt1, stronger effect = lower value): 0.98
normalized growth (locus YHR129C, strain ARP1, stronger effect = lower value): 0.981
normalized growth (locus YHR142W, strain chs7, stronger effect = lower value): 0.882
normalized growth (locus YHR200W, strain rpn10, stronger effect = lower value): 0.936
normalized growth (locus YIL066C, strain RNR3, stronger effect = lower value): 0.946
normalized growth (locus YIL073C, strain SPO22, stronger effect = lower value): 0.954
normalized growth (locus YIL125W, strain kgd1, stronger effect = lower value): 0.984
normalized growth (locus YIR030C, strain dcg1, stronger effect = lower value): 0.979
normalized growth (locus YJL092W, strain hpr5, stronger effect = lower value): 0.964
normalized growth (locus YJL095W, strain BCK1 (second series), stronger effect = lower value): 0.969
normalized growth (locus YJL095W, strain BCK1, stronger effect = lower value): 0.913 and 0.989
normalized growth (locus YJL115W, strain asf1, stronger effect = lower value): 0.959
normalized growth (locus YJL129C, strain trk1, stronger effect = lower value): 1.02
normalized growth (locus YJL134W, strain LCB3, stronger effect = lower value): 0.983
normalized growth (locus YJL154C, strain vps35, stronger effect = lower value): 0.983
normalized growth (locus YJL164C, strain tpk1, stronger effect = lower value): 0.912 (active)
normalized growth (locus YJL166W, strain qcr8, stronger effect = lower value): 0.96
normalized growth (locus YJL168C, strain set2, stronger effect = lower value): 0.989
normalized growth (locus YJL187C, strain SWE1 (second series), stronger effect = lower value): 0.959
normalized growth (locus YJL187C, strain SWE1, stronger effect = lower value): 0.951
